# Results taken from the supplement of paper PMC10933113.
# Structures can show the parent of a compound that is named as a salt. ± gives the uncertainty stated by the source.
# Test system: THP-1
# Assay: CD86 surface expression induction over DMSO control (% over DMSO); higher = stronger dendritic cell activation
# Details: exposure time: 24 h
# Procedure: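 hCLAT-like CD54 and CD86 surface expression on THP1 cells after 24 h exposure at a single concentration (highest non-cytotoxic concentration, or 100-200 µM if not cytotoxic). Flow cytometry (iQue) was run on 5,000 live cells.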
row,SMILES,CD86 surface expression induction
1,O=C(O)c1cn(C2CC2)c2cc(N3CCNCC3)c(F)cc2c1=O [Ciprofloxacin] (100 µM),-5.55 ± 6.9
2,CC(=O)Oc1ccc(C2(c3ccc(OC(C)=O)cc3)C(=O)Nc3ccccc32)cc1 [Oxyphenisatin acetate] (100 µM),6.01 ± 7.9
3,"CC(C)(C)c1cc(O)c(C(C)(C)C)cc1O [2,5-Di-tert-butylbenzene-1,4-diol] (100 µM)",6.5 ± 4.4
4,COP(=O)(O)OP(=O)(O)OC [Dimethyl dihydrogen diphosphate] (200 µM),-3.42 ± 3.5
5,"CCCCNC(=S)NCCCC [N,N'-Dibutylthiourea] (10 µM)",-9.37 ± 9.2
6,COC(=O)CCCCCCCC(=O)OC [Dimethyl nonanedioate] (200 µM),-0.54 ± 1.9
7,CC(C)C[C@H](NC(=O)[C@H](Cc1ccccc1)NC(=O)c1cnccn1)B(O)O [Bortezomib] (10 µM),107 ± 8.1
8,COC(=O)Nc1nc2ccc(C(=O)C3CC3)cc2[nH]1 [Cyclobendazole] (100 µM),7.71 ± 16
9,Cc1cccc(N(C)C(=S)Oc2ccc3c(c2)C2CCC3C2)c1 (stereo not given) [Tolciclate] (100 µM),-1.12 ± 6
10,CC(C(=O)O)c1ccc(/C=C2\CCCCC2=O)cc1 (stereo not given) [Pelubiprofen] (100 µM),-4.77 ± 4.1
11,CCOC(=O)CCC(=O)OCC [Diethyl butanedioate] (200 µM),-4.2 ± 3.3
12,CCCCCCCCCCCCN(CCO)CCO [Lauryldiethanolamine] (10 µM),-16.1 ± 0.72
13,Clc1ccc(C(Cn2ccnc2)OCc2ccc(Sc3ccccc3)cc2)c(Cl)c1 (stereo not given) [Fenticonazole nitrate] (100 µM),102 ± 96
14,"C/C=C/C=C/C=O [2,4-Hexadienal] (200 µM)",4.48 ± 7.5
15,Cc1c(C)n(CCN(C)C)c2ccc(C(=O)OCCN(C)C)cc12 [Amindocate] (100 µM),1.11 ± 2.2
16,C/C=C/C=C/CCCCCCCO [Codlelure] (200 µM),-13 ± 6
17,O=C(Oc1ccccc1)c1cccc(C(=O)Oc2ccccc2)c1 [Diphenyl isophthalate] (200 µM),1.84 ± 5.6
18,O=C1c2cccc(O)c2C(=O)c2c(O)cc(CO)cc21 [Aloe-emodin] (100 µM),4.61 ± 9.4
19,"c1ccc(SCCSc2ccccc2)cc1 [1,2-Bis(phenylthio)ethane] (100 µM)",-2.45 ± 2.3
20,Nc1ccc(/N=N/c2ccccc2)c(N)n1 [Phenazopyridine hydrochloride] (100 µM),-8.42 ± 5.7

row,SMILES,CD86 surface expression induction
1,O=c1cc(-c2ccccc2)oc2ccccc12 [Flavone] (200 µM),16.4 ± 4.7
2,COc1ccc(C(=O)/C(Br)=C\C(=O)O)cc1 [Cytembena] (200 µM),32 ± 49
3,[Cl][Bi]([Cl])([c]1ccccc1)([c]1ccccc1)[c]1ccccc1 [Triphenylbismuthine dichloride] (10 µM),53 ± 6.3
4,O=C(Nc1ccccc1)c1cc(Cl)ccc1O [5-Chlorosalicylanilide] (10 µM),-11.7 ± 12
5,CC(C)(C)c1ccc(S)cc1 [4-tert-Butylbenzenethiol] (200 µM),12.9 ± 21
6,"Nc1cc(Cl)c(O)c(Cl)c1 [4-Amino-2,6-dichlorophenol] (100 µM)",-14.4 ± 29
7,C=C(C)C(=O)Nc1ccc(Cl)c(Cl)c1 [Chloranocryl] (100 µM),-22.2 ± 23
8,CCN(CC)c1ccc(C(=O)c2ccccc2C(=O)O)c(O)c1 [2-[4-(Diethylamino)-2-hydroxybenzoyl]benzoic acid] (10 µM),-12.1 ± 11
9,COc1ccc(C(=O)c2ccc(C)cc2)c(O)c1 [Mexenone] (300 µM),18.8 ± 32
10,CC1COc2ccccc2N1C(=O)C(Cl)Cl (stereo not given) [Benoxacor] (10 µM),17.1 ± 5.4
11,COc1cccc2c1C(=O)c1c(O)c3c(c(O)c1C2=O)C[C@@](O)(C(=O)CO)C[C@@H]3O[C@H]1C[C@H](N)[C@H](O)[C@H](C)O1 [Doxorubicin*] (10 µM),218 ± 96
12,C=CCOC(Cn1ccnc1)c1ccc(Cl)cc1Cl (stereo not given) [Imazalil sulfate] (100 µM),16.4 ± 4.3
13,CC/C=C\C/C=C\C/C=C\CCCCCCCC(=O)OCC [Ethyl linolenate] (10 µM),-8.18 ± 6.8
14,CCCSS/C(CCO)=C(/C)N(C=O)Cc1cnc(C)nc1N [Prosultiamine] (10 µM),-13 ± 4.4
15,COc1cc(Nc2c(C#N)cnc3cc(OCCCN4CCN(C)CC4)c(OC)cc23)c(Cl)cc1Cl [Bosutinib] (100 µM),5.12 ± 41
16,"O=[N+]([O-])c1cc(Cl)c(Cl)c(Cl)c1Cl [2,3,4,5-Tetrachloronitrobenzene] (10 µM)",-3.95 ± 2.5
17,O=C(O)Cn1c(C(=O)Nc2nc(-c3ccccc3Cl)cs2)cc2ccccc21 [Lintitript] (100 µM),-2.3 ± 0.27
18,COC(=O)Nc1nc2cc([S+]([O-])c3ccccc3)ccc2[nH]1 (stereo not given) [Oxfendazole] (100 µM),13.3 ± 2.3
19,Sc1nc2ccccc2s1 [2-Mercaptobenzothiazole] (100 µM),-1.26 ± 3.2
20,Cn1sccc1=O [2-Methyl-4-isothiazolin-3-one hydrochloride] (10 µM),-16.2 ± 4.7
